Screens as filed in PubChem.
M18AAP inhibitor – PfM18AAP inhibitors, malaria aminopeptidase, primary screen, biochemical, QFRET, recombinant enzyme. AID 1822, 2009. actives 1.2% (n = 290,000). inhibition, % at 7.35 µM. M18 aspartyl aminopeptidase (Plasmodium falciparum 3D7). H-Glu-NHMec fluorogenic cleavage;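 active = inhibition above the campaign mean inhibition over all tested compounds plus 3 SD, cut at about 28% in these data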
eIF4H inh – human eIF4H binding inhibitors, primary screen, translation initiation inhibitor project, biochemical, uHTS, fluorescence polarization. Eukaryotic translation initiation factor 4H (Homo sapiens), Q15056. eIF4H fluorescence polarization binding assay. inhibition, % at 35 µM. actives 0.94% (n = 290,000). AID 2012, 2009;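 note: calls also rest on retests at 20 µM and on dose response follow-up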
PERK inhibitor – block of dimerizer-induced PERK translation repression, primary screen, PERK inhibitor project, CHO PERK-DD cells, SEAP luminescence, HTS. Eukaryotic translation initiation factor 2-alpha kinase 3 (Homo sapiens), Q9NZJ5. CHO PERK-DD fusion, SEAP luminescence translation reporter. inhibition, % at 5.6 µM. actives 0.17% (n = 220,000). AID 1416, 2008;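 active = inhibition above the mean inhibition of all tested compounds plus 3 SD, set separately per screening campaign, cut at about 2.9% in these data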;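 note: PERK kinase domain activated by AP20187 dimerizer at 100 nM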
PABP polyA inh – PABP poly(A) RNA binding inhibitors, primary screen, biochemical, fluorescence polarization, uHTS | AID 2014, 2009 | actives 1% (n = 290,000) | Polyadenylate-binding protein 1 (Homo sapiens), P11940 | inhibition, % at 35 µM;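 note: calls also rest on retests at 20 µM and on dose response follow-up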
Target sequence (P11940 whole entry, looked up): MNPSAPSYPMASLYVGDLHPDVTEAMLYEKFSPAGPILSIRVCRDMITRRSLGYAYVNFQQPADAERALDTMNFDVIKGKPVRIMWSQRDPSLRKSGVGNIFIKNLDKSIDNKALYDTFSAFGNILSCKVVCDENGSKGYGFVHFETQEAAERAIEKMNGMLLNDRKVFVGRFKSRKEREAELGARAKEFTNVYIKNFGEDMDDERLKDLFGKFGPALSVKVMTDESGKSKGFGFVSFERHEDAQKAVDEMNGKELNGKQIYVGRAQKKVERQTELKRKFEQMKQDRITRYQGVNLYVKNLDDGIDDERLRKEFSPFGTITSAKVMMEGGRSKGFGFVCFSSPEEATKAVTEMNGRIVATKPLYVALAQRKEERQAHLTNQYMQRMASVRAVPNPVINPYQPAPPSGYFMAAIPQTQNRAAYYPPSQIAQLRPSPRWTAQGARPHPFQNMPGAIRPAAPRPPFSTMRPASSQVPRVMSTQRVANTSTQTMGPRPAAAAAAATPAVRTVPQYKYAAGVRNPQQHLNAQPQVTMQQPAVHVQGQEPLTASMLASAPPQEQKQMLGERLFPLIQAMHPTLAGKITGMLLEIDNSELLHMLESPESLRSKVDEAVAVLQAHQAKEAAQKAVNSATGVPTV
PABP1 MLLE inh – inhibitors of PABP1 MLLE–PAM2 peptide binding, primary screen, biochemical, fluorescence polarization, FITC-PAM2, GST-MLLE; Polyadenylate-binding protein 1 (Homo sapiens), P11940; inhibition, % at 20 µM; actives 0.36% (n = 360,000); in the data active = inhibition above about 35%, passing the limit was not always enough
eIF4E 4G PPI – eIF4E–eIF4G protein interaction inhibitors, primary screen, biochemical, uHTS, TR-FRET, eIF4GI fragment; actives 0.37% (n = 220,000); Eukaryotic translation initiation factor 4E (Mus musculus) + Eukaryotic translation …; AID 782, 2007; inhibition, % at 21.7 µM; TR-FRET eIF4E-eIF4GI(517-606) binding, 2 h;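 active = inhibition above about 30%, limit read from the data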
Each line names hits and unclear results; the compound was inactive in the other large screens; ! = a repeat was not active; [ ] = remark or other dose. In the library only some 2.4% were active in any assay of this set; here they are far more common. Unless noted, the rule behind the calls is not given here.

Cc1ccc(NS(=O)(=O)c2ccc3c(c2)CCN3C(=O)CCC(=O)O)cc1Cl	none (no result: PERK inhibitor, eIF4E 4G PPI)
O=C(C1CCN(S(=O)(=O)c2cccnc2)CC1)N1CCN(c2cccc(Cl)c2)CC1	eIF4E 4G PPI 86.3
COCCn1c(C)cc(/C=C2/SC(=O)N(C(C)C(=O)OC)C2=O)c1C (stereo unspecified)	none
CS(=O)(=O)N1N=C(c2cccs2)CC1c1ccccc1O (stereo unspecified)	eIF4H inh 59.3, PABP polyA inh 34.0
Cc1ccc(C)c(-n2sc3ccc(F)cc3c2=O)c1	none (no result: M18AAP inhibitor, eIF4H inh, PERK inhibitor, PABP polyA inh, eIF4E 4G PPI)
O=C(O)c1ccc(S(=O)(=O)c2ccc3c(c2)C(=O)N(c2ccc(Br)cc2)C3=O)cc1	none (no result: PERK inhibitor, eIF4E 4G PPI)
Cc1ccc(NC(=O)CN2C(=O)S/C(=C\c3cccn3-c3cccc(C(=O)O)c3)C2=O)c(C)c1	eIF4H inh 91, PABP polyA inh 41
Fc1ccc(CSc2ccc(-c3ccco3)nn2)cc1	eIF4H inh inconclusive, PABP polyA inh 68
O=C(O)C(O)c1ccccc1 (stereo unspecified)	none
CCCc1n(CC(O)COCC2CC=CCC2)c2ccccc2[n+]1C (stereo unspecified)	PABP polyA inh 68
O=C(/C=C/c1cccs1)Nc1scc(-c2ccccc2)c1C(=O)O	eIF4E 4G PPI 92.4
O=C(CCS(=O)(=O)c1ccc(Br)cc1)NCc1ccco1	eIF4H inh 80.8 (no result: PERK inhibitor, eIF4E 4G PPI)
O=C(COc1ccc(Cl)cc1)Nc1nnc(-c2ccco2)o1	none
CCc1ccccc1NC(=O)N[C@@H](C)C(=O)OC	none
CC(NS(=O)(=O)c1ccc2c(c1)oc(=O)n2C)c1ccccc1 (stereo unspecified)	PABP polyA inh 64.6 (no result: PERK inhibitor, eIF4E 4G PPI)
CCNC(=S)N1CCN(Cc2ccccc2)CC1	none
Cc1cc(C)c(NC2=NS(=O)(=O)c3ccccc32)c(C)c1	PERK inhibitor 3.6
COC(=O)/C=C1\SC(=NC(=O)c2ccc(C)cc2)NC1=O	PABP1 MLLE inh 40
COc1ccc(-c2cn(-c3ccc(C)cc3C)c(=S)[nH]2)cc1OC	none (no result: PERK inhibitor, eIF4E 4G PPI)
Cc1ccc(Cn2c(=S)[nH]c3ccc(N4CCOCC4)cc3c2=O)o1	eIF4H inh 72.4, PABP polyA inh 54.1
Cc1cc(=O)[nH]c(SCC(=O)N2CCCc3ccccc32)n1	none
COc1cc(/C=C2/C(=O)N(c3ccc(Br)cc3)N=C2C)cc(OC)c1OC	none (no result: PERK inhibitor, eIF4E 4G PPI)
Cc1[nH]n(-c2ccccc2)c(=O)c1C(c1cccc([N+](=O)[O-])c1)c1c(C)[nH]n(-c2ccccc2)c1=O	none
CCCCOc1cc(C(=O)NCCN(CC)CC)c2ccccc2n1	eIF4E 4G PPI 74.2!
CCOC(=O)C1CCCN(C(=O)/C(=C/c2ccco2)NC(=O)c2ccccc2)C1 (stereo unspecified)	M18AAP inhibitor 29.9 (no result: PERK inhibitor, eIF4E 4G PPI)
CC1CCc2nn(CC(=O)N3CCCCCC3)cc2C1 (stereo unspecified)	eIF4E 4G PPI 77[fluorescence artefact?]
COc1cc2cc(CN(Cc3nnnn3C3CCCC3)C3CCCC3)c(=O)[nH]c2cc1OC	none (no result: M18AAP inhibitor, PERK inhibitor, PABP1 MLLE inh, eIF4E 4G PPI)
Cc1ccc(NC(=O)Cn2cccc2)cc1Cl	PERK inhibitor 2.9
CCN(CC)C(=O)Cn1cc(C(=O)C(=O)NCCc2c[nH]c3ccccc23)c2ccccc21	none (no result: PERK inhibitor, eIF4E 4G PPI)
CCOc1ccccc1CNc1ccc(O)cc1	PABP polyA inh 36
N=C(N)N=Nc1c(O)[nH]c2ccc(Br)cc12	none
COc1cccc(C(=O)OCCCOC(=O)c2cccc(OC)c2OC)c1OC	none (no result: PERK inhibitor, eIF4E 4G PPI)
COc1ccc2cc(/C=C/C(=O)c3ccco3)c(Cl)nc2c1	none (no result: PABP1 MLLE inh)
Nc1c(NCc2ccccc2)c2ccccc2oc1=O	M18AAP inhibitor 29.7
Cc1c(Cl)cccc1NC(=S)NC1CC1	none
Cc1nc(C)c(C(=O)Nc2nc3c(C)cccc3s2)o1	eIF4H inh 70.2, PABP polyA inh 10.9
NNc1nc2c(-c3ccc(F)cc3)nnn2c2ccccc12	M18AAP inhibitor 29.9
O=C1c2c([N+](=O)[O-])cc([N+](=O)[O-])cc2S(=O)N1Cc1ccccc1 (stereo unspecified)	M18AAP inhibitor 52
CCOC(=O)Cc1csc(NC(=O)/C=C/c2ccc(Br)o2)n1	none
CN(C)CCOC(c1ccccc1)c1ccccc1 (tested in a mixture with another compound)	none
COc1ccc(-c2cc(C(=O)N3CCCCCC3)c3ccccc3n2)c(OC)c1	eIF4H inh 84.3, PABP polyA inh 48.0 (no result: PERK inhibitor, eIF4E 4G PPI)
CN=c1scc(-c2cccs2)n1/N=C/c1ccccc1O	none
CN(C)CCOC(c1ccccc1)c1ccccc1	eIF4H inh 1.6!
CC(C)OC(=O)c1nn2c(C(F)(F)F)cc(-c3ccc(Br)o3)nc2c1Br	eIF4H inh 44.4, PABP polyA inh 72.3
Cc1sc(NC(=O)CCl)c(C(=O)c2ccccc2)c1C	PABP1 MLLE inh 37
Cc1c(NC(=O)CSc2nncn2-c2ccccc2)c(=O)n(-c2ccccc2)n1C	none (no result: M18AAP inhibitor, eIF4H inh, PERK inhibitor, PABP polyA inh, eIF4E 4G PPI)
COc1ccc(NC(=O)c2cccc(S(=O)(=O)N3CCOCC3)c2)cc1	none (no result: PERK inhibitor, eIF4E 4G PPI)
COc1ccc(OC)c(C2CC(=O)N3CN(c4cccc(Cl)c4)CSC3=C2C#N)c1 (stereo unspecified)	none
Oc1cccc(/C=N/NC(=S)NCCN2CCOCC2)c1O	M18AAP inhibitor 29
CSc1nc(=S)cc(C)[nH]1	M18AAP inhibitor 43
Cc1ccc(C(C[N+](=O)[O-])c2c(N)n(C)c(=O)n(C)c2=O)cc1 (stereo unspecified)	none
O=C(Cc1ccccc1)NN=C1CCCC1	none (no result: M18AAP inhibitor, eIF4H inh, PERK inhibitor, PABP polyA inh, eIF4E 4G PPI)
CC1CCc2c(sc3nc(CSc4nnnn4C)[nH]c(=O)c23)C1 (stereo unspecified)	none
CC(OC(=O)/C=C/c1ccccc1Cl)C(=O)NC1CCCCC1C (stereo unspecified)	none (no result: M18AAP inhibitor, eIF4H inh, PERK inhibitor, PABP polyA inh, eIF4E 4G PPI)
Nc1nncn1C(=O)c1c(Cl)cccc1Cl	none
CCOC(=O)CN1C(=O)S/C(=C\c2ccc(-c3ccc(C(=O)O)c(Cl)c3)o2)C1=O	eIF4H inh 52.1, PABP polyA inh 26.2 (no result: PERK inhibitor, eIF4E 4G PPI)
